Consider 28 compounds from PubChem BioAssay (NCATS).

Inconclusive results are not listed. A call without a number means that no potency is given here. A number with no mark means an inactive call. Active and inactive are the calls of the source. Calls follow the shape of the dose curve; as a rule, active = well fitted inhibition curve with a large enough effect; inconclusive = small, poorly fitted or top-dose-only effect; inactive = no such curve, though single readings can be large or run the other way. Where a SMILES comes first, the peptide text is derived from it. The star is where a group is joined. AFC = O=c1cc(C(F)(F)F)c2ccc(N*)cc2o1

The test system of experiment [1] is Zika virus NS2B-NS3 protease (unlinked complex). In words: Primary screen GU Rhodamine qHTS for Zika virus inhibitors: Unlinked NS2B-NS3 protease assay (AID 1347159). Also: nearly all actives have a fitted effect of over 60% in size. Also: potency is read from the fitted curve at half-maximal effect. Particulars: Recombinant ZIKV NS2B-NS3 protease, Rhodamine110 substrate fluorescence; series mostly up to 107 µM. An outline of the steps:
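Compounds, tested up to 114 microM, were incubated for 15 minutes with 25 nM unlinked NS2B-NS3 protease at pH 8.0. Cleavage of 1.5 microM Rhodamine110 substrate was then followed by fluorescence for 15 minutes.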

For experiment [2], the system named is Zika virus NS2B-NS3 protease (linked construct). The experiment can be described thus: Primary screen NINDS Rhodamine qHTS for Zika virus inhibitors (AID 1347160). Also: nearly all actives have a fitted effect of over 55% in size. Conditions: purified NS2B-NS3 protease, Rhodamine110 substrate fluorescence; series mostly up to 57.1 µM. The method, boiled down:
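Percent inhibition, normalized to uninhibited and enzyme-free controls, is fitted to a 4-parameter Hill equation. Fluorescence change comes from a 15-min cleavage of 1.5 microM bis-peptide Rhodamine110 substrate by 25 nM linked NS2B-NS3 at room temperature.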
For orientation: Quantitative high-throughput screening tests each substance at several concentrations.

Take `CCOC(=O)c1sc(NC(=O)[C@H](C(C)C)n2c(=O)[nH]c3ccccc3c2=O)nc1C`: the Potency entry in experiment [1] and in experiment [2] was “inactive” each time.
Turning to `O=C(O)CC(=O)OC[C@H]1O[C@@H](Oc2ccc3c(c2)OC[C@H]2c4cc5c(cc4O[C@@H]32)OCO5)[C@H](O)[C@@H](O)[C@@H]1O`, the Potency result in experiment [1] and in experiment [2] was “inactive” throughout.
`CC(=O)N[C@@H](Cc1c[nH]c2ccccc12)C(=O)N[C@@H](CCC(=O)O)C(=O)N[C@@H](Cc1cnc[nH]1)C(=O)N[C@@H](CC(=O)O)C(=O)Nc1ccc2c(C(F)(F)F)cc(=O)oc2c1` (Ac-WEHD-{AFC}): the Potency entry in experiment [1] and in experiment [2] was “inactive” each time.
For the compound `CCOc1ccc2nc(SCCN3CCOCC3)[nH]c2c1`, the Potency entry in experiment [1] and in experiment [2] was “inactive” each time.
Regarding `C[C@H](Nc1ncnc2nc[nH]c12)c1cc2ccc(F)cc2nc1-c1ccccn1`, the Potency result in experiment [1] and in experiment [2] was “inactive” throughout.
Turning to `CC1(C(=O)O)CCCC2(C)C3=CCC4CC3(CCC12)CC4CO` (stereo unspecified), the Potency entry in experiment [1] and in experiment [2] was “inactive” in each case.
For the compound `CC(O)/C=C/C1C(C)C(O[C@@H]2O[C@H](CO)[C@@H](O)[C@H](O)[C@H]2O)C(O)CC1(C)C` (stereo partly specified), the Potency result in experiment [1] and in experiment [2] was “inactive” in each case.
`COC(=O)C1(C)CCC2(C(=O)O)CCC3(C)C(=CCC4C5(C)CC(O)C(OC6OCC(O)C(O)C6O)C(C)(CO)C5CCC43C)C2C1` (stereo unspecified): the Potency entry in experiment [1] and in experiment [2] was “inactive” throughout.
Take `O=C(O)c1ccc(CN2CCC(CN[C@@H]3C[C@H]3c3ccccc3)CC2)cc1`: the Potency result in experiment [1] and in experiment [2] was “inactive” in each case.
As to `CC(C)c1cc(CNc2nc(Nc3cc(C4CC4)[nH]n3)cc(N3CCN(C)CC3)n2)on1`, the Potency entry in experiment [1] and in experiment [2] was “inactive” each time.
Take `COC(=O)c1c(C)cc(OC(=O)c2c(C)cc(OC)cc2OC)cc1O[C@@H]1O[C@H](CO)[C@@H](O)[C@H](O)[C@H]1O`: the Potency entry in experiment [1] and in experiment [2] was “inactive” each time.
On to `CCOc1ccc(NC(=S)N2CCC(C(O)(c3ccccc3)c3ccccc3)CC2)cc1`, for which the Potency result in experiment [1] and in experiment [2] was “inactive” each time.
As to `CN(C)C/C=C/C(=O)Nc1cc2c(Nc3ccc(F)c(Cl)c3)ncnc2cc1OC1CCOC1` (stereo unspecified), the Potency entry in experiment [1] and in experiment [2] was “inactive” in each case.
For `CC(C)(O)C1CCC(C)(C2CCC3(C)C4CCC5C(C)(C(=O)OC6OC(CO)C(O)C(O)C6O)C(O)CC(O)C56CC46CCC23C)O1` (stereo unspecified), the Potency entry in experiment [1] and in experiment [2] was “inactive” each time.
For `O=C(/C=C/c1ccc(O)cc1)OC1[C@H](O)CC(O)(C(=O)O)C[C@H]1O` (stereo partly specified), the Potency result in experiment [1] and in experiment [2] was “inactive” throughout.
Consider `C=C1C(=O)O[C@@H]2C/C(C)=C\C(=O)/C=C(\C)[C@@H](OC(=O)/C(C)=C\C)[C@H](O)[C@@H]12`, for which the Potency result in experiment [1] and in experiment [2] was “inactive” each time.
Consider `CC(C)=CC/C=C(\C)[C@H]1CC[C@]2(C)[C@@H]1[C@H](O)C[C@@H]1[C@@]3(C)CC[C@H](O)C(C)(C)[C@@H]3[C@@H](O[C@@H]3O[C@H](CO)[C@@H](O)[C@H](O)[C@H]3O)C[C@]12C`, for which the Potency result in experiment [1] and in experiment [2] was “inactive” throughout.
Take `COC(=O)N[C@@H](C)CNc1nccc(-c2cn(C(C)C)nc2-c2cc(Cl)cc(NS(C)(=O)=O)c2F)n1`: the Potency result in experiment [1] and in experiment [2] was “inactive” in each case.
With `COC1C(CO)OC(n2cnc3c(=O)[nH]cnc32)C1O` (stereo unspecified), the Potency result in experiment [1] and in experiment [2] was “inactive” throughout.
Consider `COC(=O)C[C@H]1C(C)(C)[C@H](OC(C)=O)C2CC3=C4CC(=O)O[C@@H](c5ccoc5)[C@]4(C)CCC3[C@@]1(C)C2=O` (stereo partly specified), for which the Potency result in experiment [1] and in experiment [2] was “inactive” each time.
On to `C=CC[C@]12C[C@@H](OC)C(=O)C(OC)=C1O[C@@H](c1cc(OC)c3c(c1)OCO3)[C@@H]2C`, for which the Potency result in experiment [1] and in experiment [2] was “inactive” throughout.
Regarding `C#CCN(Cc1cc2c(=O)n(C)c(CN3CCN(C)CC3)nc2cc1Cl)c1ccc(C(=O)NCc2cccnc2)cc1`, the Potency result in experiment [1] and in experiment [2] was “inactive” each time.
On to `CC[C@@H](O)C[C@@H]1C(C)=C[C@@H]2CCCC[C@@H]2[C@@]1(C)C(=O)O`, for which the Potency entry in experiment [1] and in experiment [2] was “inactive” in each case.
As to `O=C1CSc2ccccc2N1Cc1cccc(C(F)(F)F)c1`, the Potency entry in experiment [1] and in experiment [2] was “inactive” each time.
`CO/N=C(/C(=O)N[C@@H]1C(=O)N2C(C(=O)O)=C(Cn3ccc(=N)n3CCO)CS[C@H]12)c1csc(N)n1`: the Potency entry in experiment [1] and in experiment [2] was “inactive” throughout.
For the compound `C=C1CCC2C(C(C)(C)O)CCC2(C)CC(O)C(=C)CCC1O` (stereo unspecified), the Potency entry in experiment [1] and in experiment [2] was “inactive” each time.
`COc1ncc(Nc2ncc([C@@H](C)N3CCN(S(C)(=O)=O)CC3)cc2-c2nc(C)nc(N)n2)cc1F`: the Potency in experiment [1] is 44.7 µM (active). Further, in experiment [2], the Potency entry was “inactive”.
For `C[C@]12C[C@@H](O)[C@@H]3C[C@@]1(O[C@@H]1O[C@H](CO)[C@@H](O)[C@H](O)[C@H]1O)[C@]3(COC(=O)c1ccccc1)C(=O)O2`, in that order: “inactive” and “inactive”.
